FUS suppressor – suppressors of FUS proteinopathy in yeast; 0.24% of 390,000 active; Potency, µM (titrated, usually from 76.6 µM), actives largely listed as activators; AID 1347120; S. cerevisiae FUS-expressing, growth rescue, OD600, 24 h; further: nearly all actives have a fitted effect of over 55% in size
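FUS-expressing yeast, raffinose-pregrown, induced in 2% galactose minimal medium at OD 0.005; compounds in a dilution series, 24hr at 30C. Growth restoration read as absorbance at 600 nm. CP55940 positive control, DMSO negative.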
Abeta yeast res – A-beta toxicity reversal in yeast; Potency, µM (top dose mostly 46.1 µM), usual class: activators; AID 1347071; 0.063% of 410,000 active; yeast expressing A-beta42, growth rescue, OD600, 48 h; response scale: 0% DMSO, 100% iron-clioquinol control; further: nearly all actives have a fitted effect of over 55% in size
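Yeast growth medium received pinned compounds, then yeast cells expressing toxic A-beta were added; plates incubated at 30 C for 48 hr. Growth read as absorbance at 600 nm, normalized to DMSO and equimolar FeCl3 plus clioquinol controls.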
aSyn yeast inh – rescues yeast growth from alpha-synuclein toxicity. Yeast expressing alpha-synuclein, growth rescue, BacTiter-Glo, 24 h. Potency, µM (titrated, usually from 46.1 µM), actives largely listed as activators. 0.14% of 370,000 active. AID 652106; further: nearly all actives have a fitted effect of over 65% in size
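Galactose-induced alpha-syn yeast (OD600=0.02, raffinose-pregrown) + pinned cpd, 24 hr, 30 deg C; growth by BacTiter-Glo luminescence. Growth restoration scores as activation.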
TDP-43 yeast inh – TDP-43 toxicity inhibition in yeast; Potency, µM (doses to about 46.1 µM), most hits filed as activators; 1.8% of 410,000 active; TDP-43 expressing yeast growth rescue, BacTiter-Glo, 24 h; further: nearly all actives have a fitted effect of over 50% in size
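Readout is BacTiter-Glo luminescence of cell growth, so inhibitors register as activators. TDP-43-expressing yeast at OD600=0.02 in galactose medium, after raffinose pregrowth to mid-log, were incubated with compound for 24 hr at 30 deg C.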
Each line names hits and unclear results; the compound was inactive in the other large screens; ! = not active in a repeat. Hits are enriched below; roughly 2.1% of the tested compounds scored in any of these assays. The call rests on the fitted dose curve; in most records, active means well fitted curve in the direction sought with a large enough effect; inconclusive means small, poorly fitted or top-dose-only effect, or another doubt; inactive means no such curve, though single readings can be large; an effect the other way counts as inactive or inconclusive.

COc1cnc(-c2ccccn2)nc1Oc1ccc(F)cc1F	Abeta yeast res 22µM
Cc1nn(-c2ccc(Cl)c(Cl)c2Cl)c(=O)c2ccccc12	TDP-43 yeast inh 16µM
O=C(COC(=O)c1cccc(Br)c1)NCCc1ccc(F)cc1	Abeta yeast res inconclusive, TDP-43 yeast inh 13µM
CCCCN1C(=O)C(O)(CC(=O)c2ccc(CC)cc2)c2cc(Br)ccc21 (stereo unspecified)	TDP-43 yeast inh 18µM (no result: aSyn yeast inh)
Cc1cccc(C)c1OCC(=O)N[C@@H](Cc1ccccc1)[C@@H](O)C[C@H](Cc1ccccc1)NC(=O)[C@H](C(C)C)N1CCCNC1=O	FUS suppressor 32µM (no result: Abeta yeast res, TDP-43 yeast inh)
CC12CCC3C(=CCc4cc(O)ccc43)C1CC(=NO)C2O (stereo unspecified)	none (no result: FUS suppressor)
COc1ccc(-c2nc(CNS(=O)(=O)c3cccc(F)c3)cs2)cc1	TDP-43 yeast inh 13µM (no result: aSyn yeast inh)
Cc1ccc(Cn2c(C(CO)Nc3nc(-c4ccc(F)cc4)cs3)nc3ccccc32)cc1 (stereo unspecified)	FUS suppressor inconclusive, Abeta yeast res inconclusive
O=C(OC12CCCN(C1)/C(=C/c1ccc(Cl)cc1)C2)c1cccc(F)c1 (stereo unspecified)	none (no result: Abeta yeast res, aSyn yeast inh, TDP-43 yeast inh)
N#CC(C(=O)OC1CCCCC1)c1nc2ccccc2nc1N1CCOCC1 (stereo unspecified)	none
COc1ccc(-c2csc3ncnc(N4CCN(S(=O)(=O)c5ccc(Cl)s5)CC4)c23)cc1	none
c1cnc2c(c1)ccc1cccnc12	TDP-43 yeast inh 35.5µM
CCSc1nccc(-c2nn(-c3ccc(C)cc3)ccc2=O)n1	none
N#Cc1ccc(-c2nc3ccc(Br)cn3c2Cc2cccc(Cl)c2)cc1	TDP-43 yeast inh inconclusive
O=C1C=C(c2ccc3c(c2)OCCO3)C[C@@H](c2ccc(F)cc2)C1	Abeta yeast res inconclusive, TDP-43 yeast inh 22µM
CSc1nnc2ccc(-c3ccccn3)nn12	none
CC(=O)N(Cc1cccnc1)c1nc2c(F)cc(F)cc2s1	none (no result: aSyn yeast inh)
COc1ccc(OC)c(Nc2nc(-c3sc(C)nc3C)cs2)c1	TDP-43 yeast inh 22µM
Cc1ccc(N2C(=O)CC(Sc3ccccc3C(=O)O)C2=O)cc1 (stereo unspecified)	TDP-43 yeast inh inconclusive (no result: FUS suppressor)
COC(=O)c1ccc(OCC2c3cc(OC)c(OC)cc3CCN2C(=O)c2ccc(F)cc2)cc1 (stereo unspecified)	FUS suppressor inconclusive, TDP-43 yeast inh 35µM
Cc1cc(Br)c2c(c1)[C@](O)(c1cn(C)c3ccccc13)C(=O)N2C	Abeta yeast res inconclusive, TDP-43 yeast inh 22µM
O=CC(=O)c1ccc(F)cc1	none (no result: FUS suppressor, Abeta yeast res, TDP-43 yeast inh)
Cc1c(Cl)cccc1-n1c(CCC(=O)O)ccc1-c1cccs1	FUS suppressor inconclusive, TDP-43 yeast inh inconclusive (no result: aSyn yeast inh)
Cn1ccc2c(-c3cccc4ccccc34)cc3c(c21)C1CCC3O1 (stereo unspecified)	FUS suppressor inconclusive, TDP-43 yeast inh 16µM
CCOC(=O)C1=NN(C(=O)c2ccc(C)cc2)C(O)(c2ccc(Cl)cc2)C1 (stereo unspecified)	FUS suppressor inconclusive, aSyn yeast inh inconclusive, TDP-43 yeast inh 13µM
CCOc1ccc(CCNC(=O)c2cc3ccsc3n2C)cc1OCC	none (no result: Abeta yeast res, aSyn yeast inh, TDP-43 yeast inh)
O=C(NC1CCCCC1)c1cc(Nc2cccc(C(F)(F)F)c2)nc2ccccc12	none (no result: aSyn yeast inh)
N#C/C(=N\Nc1cccc(C(F)(F)F)c1)C(=O)c1ccsc1	TDP-43 yeast inh 10µM
CCc1ccccc1NC(=O)c1ccc(F)c(S(=O)(=O)N2CCN(c3ccccc3OC)CC2)c1	FUS suppressor inconclusive, Abeta yeast res 8.91µM (no result: aSyn yeast inh)
O=[N+]([O-])c1ccc(N2CCN(C(=S)NC3CCCCC3)CC2)cc1	Abeta yeast res inconclusive, TDP-43 yeast inh 13µM
N/C(=N\OC(=O)c1ccc2ccccc2c1)c1cccc([N+](=O)[O-])c1	TDP-43 yeast inh 22.4µM
CC(=O)Nc1ccc(-c2ccnc3c2CC(C(=O)Nc2ccc4c(c2)OCO4)O3)cc1 (stereo unspecified)	FUS suppressor inconclusive
COc1ccc(-c2oc3ccccc3c2C(=O)Oc2ccccc2)cc1	TDP-43 yeast inh 3.5µM
Cc1ccc(C)c(CNC(=O)c2ccc3c(c2)nc2n3CCCCC2)c1	none (no result: aSyn yeast inh)
Cc1ccc(-c2nc3scc(CCNC(=O)c4cccc(Br)c4)n3n2)cc1	TDP-43 yeast inh 11µM (no result: aSyn yeast inh)
CC(C)CN1C(=O)[C@@]2(CC(=O)N(C)C2c2ccccc2)c2cc(-n3cc(CCc4ccccc4)nn3)ccc21 (stereo partly specified)	none (no result: Abeta yeast res, aSyn yeast inh, TDP-43 yeast inh)
Cc1cnn(C(=S)NCCc2ccccc2)c1	TDP-43 yeast inh 11µM
COc1ccc2oc(=O)cc(CN3CCN(C(=O)c4ccccc4Br)CC3)c2c1	none (no result: aSyn yeast inh)
O=C(Oc1ccccc1/C=C\C(=O)c1cc2ccccc2o1)c1ccccc1	TDP-43 yeast inh 22.4µM (no result: FUS suppressor)
COc1cc(NC(=O)c2cc(-c3cc(F)ccc3OC(C)C)n[nH]2)cc(OC)c1OC	none
O=C(Cc1ccc(F)cc1)OCN1C(=O)c2ccccc2C1=O	TDP-43 yeast inh inconclusive
O=C(NCCc1csc2nc(-c3ccc(F)cc3)nn12)c1ccco1	none (no result: aSyn yeast inh)
Cc1cc(C(=O)O[C@@H]2CCC[C@]3(C(=O)N(Cc4ccccc4)c4ccccc43)[C@H]2NC(=O)CCc2ccccc2)no1	none (no result: Abeta yeast res, aSyn yeast inh, TDP-43 yeast inh)
CCN(CC)S(=O)(=O)c1ccc(N2CCOCC2)c(NC(=O)c2ccccc2)c1	none
Cc1cc(C)cc(NC(=S)NC(=O)C2CC2)c1	TDP-43 yeast inh 11.2µM
OCCN(CCO)c1nc2ccccc2[nH]1	none
S=C(NCc1ccco1)N/N=C/c1ccc(Cl)cc1	TDP-43 yeast inh 22µM (no result: FUS suppressor)
CSc1c(-c2ccccn2)c(N)nn1C(=O)C1CCC1	TDP-43 yeast inh 11µM
O=C(NCc1ccccc1Cl)C1CCCN(c2nc3ccccc3o2)C1 (stereo unspecified)	none (no result: Abeta yeast res, aSyn yeast inh, TDP-43 yeast inh)
Cc1c(Cl)ccc2sc(N3CCN(C(=O)C4CC4)CC3)nc12	FUS suppressor inconclusive, TDP-43 yeast inh 32µM (no result: aSyn yeast inh)
Cc1cc(Nc2cccc(Cl)c2C)n2nc(Cc3ccccc3)nc2n1	TDP-43 yeast inh 22µM (no result: aSyn yeast inh)
COc1ccc(CNC(=O)C2Cc3c(-c4ccccc4)ccnc3O2)cc1OC (stereo unspecified)	none
COc1ccc(-c2nc3ccc(Br)cn3c2Cc2cccc(Cl)c2)cc1OC	FUS suppressor inconclusive, aSyn yeast inh inconclusive, TDP-43 yeast inh 22µM
COC(=O)[C@@]12CCCN1[C@H](c1ccc(-c3ccccc3)cc1)[C@H]1C(=O)N(C)C(=O)[C@H]12	none
CCOC(=O)c1sc2nccc(N(C)C)c2c1N=CNOCc1c(F)cccc1Cl	TDP-43 yeast inh 18µM
COc1ccc(NC(=O)c2cc(-c3cc(F)ccc3OC(C)C)n[nH]2)c(OC)c1	TDP-43 yeast inh 20µM
O=C(Nn1cc(C(=O)Nc2ccccc2F)c2ccccc2c1=O)c1cnccn1	none
N#C/C(=C/c1ccc(N2CCCCCC2)o1)c1ccc(Cl)cc1	FUS suppressor 22µM
CCSc1nnc(NC(=O)c2ccccc2C)s1	TDP-43 yeast inh 11µM
CC(=O)c1cccc(-c2ccnc3c2CC(C(=O)Nc2cccc(OC(F)(F)F)c2)O3)c1 (stereo unspecified)	Abeta yeast res inconclusive, TDP-43 yeast inh 35µM
COCc1cc(=O)[nH]c(SCCS(=O)(=O)c2ccc(C)cc2)n1	none
CCOc1ccccc1NC(=O)c1nc2nc(C)cc(C(F)F)n2n1	TDP-43 yeast inh inconclusive (no result: aSyn yeast inh)
Cc1nc(-c2ccccc2)sc1-c1ccnn1C	none

High-throughput results deposited in PubChem BioAssay by National Center for Advancing Translational Sciences (NCATS).
